# KB-V1 cytotox = kills drug-selected multidrug resistant KB-V1 cells; KB-V1 MDR cells viability, CellTiter-Glo, 72 h; Potency, µM (series often up to 46.1 µM), hits mostly cytotoxic; 400,000 tested, 3.4% active; AID 1347076; also: % is scaled to controls: 0 for no effect and ±100 for the full control effect; nearly all actives have a fitted effect of over 60% in size
#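 Drug-selected KB-V1 cells, grown in DMEM lacking phenol red with 10% FBS, receive compound titrations; after three days at 37 degrees C, surviving cell ATP is quantified by CellTiter-Glo luminescence and responses normalized and curve-fitted.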
# KB-3-1 cytotox = kills parental KB-3-1 adenocarcinoma cells. KB-3-1 viability, CellTiter-Glo ATP luminescence, 72 h. Potency, µM (top dose mostly 46.1 µM), hits mostly cytotoxic. 400,000 tested, 1.4% active. AID 1347075; also: % is scaled to controls: 0 for no effect and ±100 for the full control effect; nearly all actives have a fitted effect of over 60% in size
#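 KB-3-1 parental drug-naive adenocarcinoma cells in DMEM/10% FBS, incubated 72 h at 37 C with pin-transferred compounds across a concentration series. Viability by CellTiter-Glo luminescence; concentration-response curves fitted after normalization.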
# SW480 rerep = induces DNA re-replication in SW480 colon adenocarcinoma cells | SW480 DNA re-replication, Hoechst DNA content imaging, 48 h | Potency, µM (doses to about 46.1 µM), inactives show top-dose re-replication activation, most hits filed as activators | 340,000 tested, 1.8% active; also: % of control where 0% means no effect; nearly all actives have a fitted effect of over 55% in size
#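 First, 250 cells per well were seeded. Next, compound or vehicle (23 nL) was pinned in, plates sat 48 hr at 37 C. Finally Hoechst was added for 40 min before fluorescence scanning.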
# MCF10A rerep = inducers of DNA re-replication in MCF 10A breast cells | 350,000 tested, 2.9% active | AID 624296 | Potency, µM (highest dose often 46.1 µM), without a hit: at the highest dose activity, positive = re-replication, hits mostly activators | MCF 10A DNA re-replication, Hoechst nuclear intensity, 48 h; also: % of control where 0% means no effect; nearly all actives have a fitted effect of over 50% in size
# ELG1 DNA repair = blocks ELG1-dependent DNA repair in HEK293T cells; HEK293T ELG1-luciferase reporter, luminescence, 16 h; DNA damage induced by 5-fluorouridine; Potency, µM (highest dose often 46.1 µM), without a hit: at the highest dose activity change, negative = inhibition, hits mostly inhibitors; 330,000 tested, 2.3% active; AID 504467; also: % is scaled to controls: 0 for no effect and ±100 for the full control effect; nearly all actives have a fitted effect of over 55% in size
#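 Overnight (16 hr) co-exposure of 2,000 cells/well to 5-fluorouridine and compound at 37 °C preceded detection. Luciferase was quantified via ONE-Glo luminescence; loss of signal denotes inhibition.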
# * hit, by the source's call; i = inactive; ? = inconclusive; / = no result shown. A selection: hits, their analogues and other compounds. The true share with any hit is near 8.1%. Calls follow the shape of the dose curve; as a rule, active = well fitted curve in the direction sought with a large enough effect; inconclusive = small, poorly fitted or top-dose-only effect, or another doubt; inactive = no such curve, though single readings can be large; an effect the other way counts as inactive or inconclusive. Potency is read from the fitted curve at half-maximal effect.
SMILES,KB-V1 cytotox,KB-3-1 cytotox,SW480 rerep,MCF10A rerep,ELG1 DNA repair
CCc1ccc(NC(=O)C(C)OC(=O)Cn2[nH]c(=O)c3ccccc3c2=O)cc1 (stereo not drawn),i,i,/,/,/
CCOC1=C2[C@@H](CN(S(=O)(=O)c3ccc(C)cc3)[C@H]2c2ccccc2F)[C@H]2C(=O)N(C3CCCCC3)C(=O)[C@H]2C1,i,i,/,/,/
COn1c2c(c3c4nonc4ccc31)CCCC2,18µM*,i,3%,10%,0%
COCCn1c(C)cc(C(=O)CSc2ccc3ccccc3n2)c1C,?,i,-2%,?,?
CCOC(=O)C1CCN(C2CCN(C(=O)c3oc4c(C)c(C)ccc4c3C)CC2)CC1,i,i,1%,?,?
CC1Cc2ccccc2N1C(=O)COC(=O)c1c2c(nc3ccccc13)CCCCC2 (stereo not drawn),9.2µM*,?,?,21µM*,13µM*
CCc1ccc(-c2nc(CN3CCC(C(=O)NCc4ccc(F)cc4)CC3)c(C)o2)cc1,?,?,?,29%,15µM*
CN(c1ccccc1)S(=O)(=O)c1cc(C(=O)OCC(=O)c2c(N)n(C)c(=O)n(C)c2=O)ccc1Cl,16µM*,i,-6%,3%,/
Cn1nccc1NS(=O)(=O)c1ccc(C(C)(C)C)cc1,?,i,-4%,8%,?
COc1ccc(NC(=O)CC2CCCC2)cc1S(=O)(=O)N1CCCCC1,i,i,0%,24%,?
O=C(CN(c1ccc(Cl)cc1)S(=O)(=O)c1ccc(Cl)c([N+](=O)[O-])c1)NCCc1ccc(F)cc1,i,i,6%,3.7µM*,1%
Cc1[nH]c2ccccc2c1C(c1c[nH]c2ccccc12)c1c(C)[nH]c2ccccc12,i,i,/,/,/
COc1ccc(Cn2c(/C=C/c3ccccc3)nc3ccccc32)cc1,13µM*,?,?,?,?
COc1ccc2[nH]c(=O)c(CN(Cc3cccs3)C(=S)Nc3cccc(C)c3)cc2c1,?,i,/,?,5.8µM*
CCOc1ccc(NC(=O)CCS(=O)(=O)c2ccc3nc(C)sc3c2)cc1,i,i,/,/,/
CCOc1ccc(-c2noc(CCC(=O)NC3CCCCC3)n2)cc1OC,i,i,-3%,-3%,?
O=C1N=C(N2CCOCC2)S/C1=C/c1cccs1,i,i,-7%,-2%,?
Cc1nn(CCC(=O)O)c2nc(-c3cccnc3)cc(C(F)(F)F)c12,i,i,3%,0%,-6%
CCCCNC(=O)c1nn2c(C(F)(F)F)cc(-c3ccc(OC)cc3)nc2c1Br,i,i,?,?,-4%
COc1ccc(Cl)cc1NC(=O)NC(C)c1ccncc1 (stereo not drawn),18µM*,i,0%,?,-17%
Cc1ccc2[nH]c(=O)c(CN(Cc3cccs3)C(=S)NCc3ccco3)cc2c1,18µM*,i,9%,13%,?
CCOc1ccc(NC(=O)CSc2ncc(-c3ccc(F)cc3)n2Cc2ccco2)cc1,i,i,?,?,16µM*
COc1ccccc1C(NC(C)=O)c1cc(Cl)c2cccnc2c1O (stereo not drawn),?,?,0.58µM*,?,?
CCOC(=O)C1=CN(CC)S(=O)(=O)NC1c1cccc(OC)c1 (stereo not drawn),i,i,4%,-1%,18%
CCn1cc(CN2CCC(n3nccc3NC(=O)c3ccccc3C)CC2)cn1,?,i,-2%,-1%,1%
SMILES,KB-V1 cytotox,KB-3-1 cytotox,SW480 rerep,MCF10A rerep,ELG1 DNA repair
O=C(CSc1nnc(-c2ccco2)n1Cc1ccccc1)c1ccccc1,i,i,8%,29%,?
COC(=O)Cn1c(SCCOc2ccccc2OC)nc2ccccc21,i,i,/,/,/
O=C(CN1CCN(c2ccc(F)cc2)CC1)N(C1CCCC1)C1CCS(=O)(=O)C1 (stereo not drawn),i,i,-1%,0%,2%
c1ccc(CN2CCC(Nc3ncnc4sccc34)CC2)cc1,i,i,4%,-5%,6.5µM*
CC1CCCN(S(=O)(=O)c2ccc3c(c2)n(C)c(=O)c(=O)n3C)C1 (stereo not drawn),i,i,-3%,14%,-1%
Cc1ccc(NC(=O)C2CCN(S(=O)(=O)c3cccc4nsnc34)CC2)cc1,i,i,/,/,/
COc1cc([N+](=O)[O-])ccc1N/C=C/C(=O)c1cccs1,3.3µM*,5.2µM*,-2%,23%,?
CN(C)C(=O)c1ccc2c(c1)N(CC(=O)NCc1ccc(F)cc1)C(=O)C1CCCCN21 (stereo not drawn),i,i,/,/,/
CC(=O)c1sc(NC(=O)CCS(=O)(=O)c2ccccc2)nc1C,i,?,4.6µM*,2.9µM*,3%
CCOC(=O)[C@]12CCC=C1N(Cc1ccc(Cl)cc1Cl)C(=O)[C@H](CC(=O)NCc1cccc(C(F)(F)F)c1)C2,21µM*,?,/,/,/
COc1cc(C(=O)NCCOc2cc(C)cc(C)c2)cc(OC)c1OC,5.8µM*,4.6µM*,7.3µM*,21µM*,?
CCN(C(=O)COC(=O)C1CCC(C(C)(C)C)CC1)c1c(N)n(Cc2ccccc2)c(=O)[nH]c1=O (stereo not drawn),i,?,-24%,4%,/
O=C1NC(=O)C2(CCc3ccccc32)N1 (stereo not drawn),i,i,4%,-3%,3%
CCOC(=O)c1sc2nc(N3CCOCC3)c3c(c2c1N)CC(C)(C)N(C)C3,i,i,?,?,?
COc1ccc(/C=N/NC(=O)C(=O)N2CCCCCC2)cc1O,i,i,-3%,-2%,4%
Cc1cccc(C)c1N1C(=O)c2ccccc2NC(=O)C1C(=O)NCC(C)C (stereo not drawn),i,i,/,/,/
O=C(NCc1ccc2c(c1)OCO2)c1nc(Cn2cc([N+](=O)[O-])cn2)no1,i,i,-7%,-4%,5%
COc1ccc(C)cc1-n1nnnc1SCC(=O)Nc1cccnc1Cl,13µM*,i,5%,-3%,?
O=C(O)c1cc(N2N=C(C(F)(F)F)/C(=C/C=C/c3ccco3)C2=O)ccc1Cl,i,i,-14%,10%,-2%
O=C(CN1CCN(Cc2ccccc2Cl)CC1)N=Nc1c(O)[nH]c2ccccc12,15µM*,i,60%,-3%,21µM*
CCOC(=O)C1=C[C@@H](C(C)(C)C)N(S(=O)(=O)c2ccc([N+](=O)[O-])cc2)[C@H]1c1ccccc1,?,i,/,/,/
CC1CCN(c2nc(-c3ccncc3)nc3ccccc23)CC1,?,?,10%,?,?
Cc1ccc(C(=O)C(c2ccccc2)N2Cc3ccccc3C2=N)cc1 (stereo not drawn),?,?,?,21µM*,?
Cc1c(NC(=O)c2cc(-c3ccc(F)cc3)nc3ccccc23)c(=O)n(-c2ccccc2)n1C,?,?,4%,?,8.2µM*

# Bioassay records: PubChem, National Center for Advancing Translational Sciences (NCATS)
